Compound activity from PubChem BioAssay.
A selection: hits, their analogues and other compounds. The true share with any hit is near 3.5%.
TEAD-YAP block: TEAD-YAP interaction inhibition; HEK-TIYL cells, TEAD-Gal4/YAP UAS-luciferase luminescence; hit rate 1.4% among 640,000; inhibition, % at 9.12 µM; in the data active = inhibition above about 32%;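 note: 0% = median of test compound wells and 100% = reference inhibitor wells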
MITF inh: inhibitors of human MITF. O75030. AlphaScreen MITF homodimerization, bead proximity signal. inhibition, % at 2.6 µM. hit rate 0.91% among 650,000; in the data active = inhibition above about 50%;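 note: 0% = vehicle wells with protein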
Target sequence (O75030 whole entry, looked up): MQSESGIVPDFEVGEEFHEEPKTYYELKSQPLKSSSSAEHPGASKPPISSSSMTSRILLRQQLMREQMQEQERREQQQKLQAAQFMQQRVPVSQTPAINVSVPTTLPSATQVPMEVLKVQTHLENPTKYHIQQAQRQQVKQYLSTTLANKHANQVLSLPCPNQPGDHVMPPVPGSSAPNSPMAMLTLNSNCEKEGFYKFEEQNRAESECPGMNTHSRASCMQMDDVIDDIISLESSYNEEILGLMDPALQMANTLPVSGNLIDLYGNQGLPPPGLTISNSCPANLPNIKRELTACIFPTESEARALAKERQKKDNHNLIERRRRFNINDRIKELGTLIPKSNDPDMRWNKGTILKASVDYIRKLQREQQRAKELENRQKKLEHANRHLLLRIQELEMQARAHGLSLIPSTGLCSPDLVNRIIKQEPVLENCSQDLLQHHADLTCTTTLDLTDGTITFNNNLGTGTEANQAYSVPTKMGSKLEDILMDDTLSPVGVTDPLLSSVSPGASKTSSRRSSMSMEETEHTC
GPR151 activ: human GPR151 activation; Q8TDV0; PathHunter beta-arrestin GPR151 cells, luminescence; activation, % at 11.2 µM; hit rate 1% among 650,000; AID 1508602; in the data active = activation above about 4.9%;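 note: 0% = median of compound wells and 100% = cells with positive control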
FBW7 act: human FBW7 E3 ligase activation, primary screen; hit rate 0.13% among 650,000; AlphaScreen FBW7–phospho-cyclin E peptide binding, activator screen; normalized activity (activation), % at 26.1 µM; in the data active = normalized activity above about 1.9%;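 note: purified mutant Fbw7 with reduced substrate affinity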
GPR151 confirm: human GPR151 activation, confirmation screen; shares compounds with GPR151 activ; GPR151 PathHunter beta-arrestin cells, luminescence, 90 min; % of EA-reagent control over plate median; activation, % at 11.2 µM; 6,700 tested, under 10 active;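 active = mean percent activation across replicates above the confirmation screen cutoff of 4.91%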
GPR119 ag: counter-screen for GPR151 activators: effect on human GPR119 | shares compounds with GPR151 activ | GPR119 PathHunter beta-arrestin cells, luminescence, 90 min; 0 = compound-well median, 100 = enzyme-acceptor control | activation, % at 11.2 µM | hit rate 0.3% among 6,700 | AID 1508611;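 active = mean percent activation in the counterscreen above 29.09%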;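 note: counterscreen on off-target GPR119 to flag nonselective hits from the GPR151 activator screen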
* hit, by the source's call; / = not tested or not shown; ! = not active in a repeat.

SMILES	TEAD-YAP block	MITF inh	GPR151 activ	FBW7 act	GPR151 confirm	GPR119 ag
CCn1c(O)c(C=NC2CCCC2)c(=O)[nH]c1=S	3	-12	5.2*	0	0	0
CCOC(=O)c1ccc(NC(=O)CN2C(=O)C3C4C=CC(C5CC45)C3C2=O)cc1 (configuration not stated)	5	25	7.0*	1	1	4
c1cnc(Nc2nc(Nc3ccc4c(c3)OCO4)c3ncn(C4CCCCC4)c3n2)cn1	-23	1	0	0	/	/
O=C(COc1cccc(Cl)c1Cl)c1ccc[nH]1	-9	0	9.9*	0	0	-12
CCOC(=O)C1=C(C)N=c2s/c(=C\c3ccc(Br)o3)c(=O)n2C1c1cccs1 (configuration not stated)	6	2	4.9*	0	-1	0
CN(CC(=O)NC1CCCCCC1)c1nnc(N2CCCC2=O)s1	-2	9	-2	1	/	/
COc1ccc(C(O)CN2C3=NCCCN3c3ccccc32)cc1 (configuration not stated)	-2	-18	5.1*	0	1	19
Cc1cccc(N(CC(N)=O)C2SC(=O)N(Cc3cccc(C(=O)O)c3)C2=O)c1 (configuration not stated)	-3	13	11*	1	0	-7
CC1(C)[C@@H](O)CC[C@]2(C)[C@H]3C(=O)C=C4[C@@H]5C[C@@](C)(C(=O)O)CC[C@]5(C)CC[C@@]4(C)[C@]3(C)CC[C@@H]12	9	-12	-1	0	/	/
C=CCN1C(=O)S/C(=C/c2cccn2C)C1=O	-58	8	2	0	/	/
O=C(c1ccc(Br)cc1)C1C2C(=O)C3OCC(O3)C12 (configuration not stated)	-23	-4	8.0*	0	1	14
Cc1cccc(C)c1NC(=O)c1cc2ccccc2oc1=O	6	4	6.0*	1	0	0
Cc1ccc(CN2CCN(C(=O)C3CCC3)CC2)cc1	-3	7	5.0*	0	1	8
CN1C(=O)/C(=c2\sc3nc(=O)c(Cc4ccccc4)nn3c2=O)c2ccccc21	3	15	5.5*	0	0	4
COc1ccc(/C(C)=N/NC(=O)c2ccccc2Br)cc1	-10	20	5.7*	0	0	6
COc1ccccc1NS(=O)(=O)c1ccc2nc(CCl)[nH]c2c1	3	-10	7.0*	0	0	-3
CN1CCN(c2ccc(-c3cccc(C(=O)Nc4ccccc4)n3)cc2)CC1	6	5	1	0	/	/
CCCc1cc(=O)[nH]c2nnc(SCc3cccnc3)n12	8	18	0	0	/	/
CCc1cc(-c2n[nH]c(C)c2-c2nc(C)cs2)c(O)cc1OC	10	4	8.0*	0	0	7
COc1ccc(/C=C2\N=C(c3ccccc3OC)OC2=O)c(OC)c1	-7	-3	6.5*	0	0	-2
COc1cc(C(=O)N2N=C(c3ccc4ccccc4c3)CC2c2ccccc2)cc(OC)c1OC (configuration not stated)	1	18	0	0	/	/
COc1ccc(N2C(=O)CC(N(CCc3ccc(OC)c(OC)c3)C(=O)c3ccccc3)C2=O)cc1 (configuration not stated)	3	-11	5.2*	0	0	-7
O=C(O)C/C(=C\c1ccc2c(c1)OCCO2)c1nc2ccccc2s1	0	-6	2	0	/	/
O=C(c1c(F)cccc1F)N1CCN(S(=O)(=O)c2ccc(Br)cc2)CC1	-14	5	6.1*	0	0	13
Nc1c(Br)cc(O)c2c1C(=O)c1ccccc1C2=O	3	17	0	0	/	/
SMILES	TEAD-YAP block	MITF inh	GPR151 activ	FBW7 act	GPR151 confirm	GPR119 ag
CCc1nc2ccccc2c2nn(CC(=O)N3CCOCC3)c(=O)n12	-5	-6	6.6*	0	0	2
COc1cccc(S(=O)(=O)N2CCC(c3nc(-c4cccs4)no3)CC2)c1	-5	17	8.3*	1	0	4
COC(=O)c1ccc(-n2nnnc2SCC(=O)N2CCOCC2)cc1	-5	3	4.9*	0	1	21
O=C(CN1CCCC1)Nc1ccc(N2CCCCC2)cc1	-12	-12	-2	0	/	/
COc1nc(N(C)C)nc(N(CN2C(=O)c3ccccc3S2(=O)=O)S(=O)(=O)c2ccc(C)cc2)n1	-3	-1	1	1	/	/
Oc1ccc(/C=N/N2CCN(Cc3ccccc3)CC2)cc1O	5	35	0	0	/	/
Cc1ccc(OC(=O)N2CCN3C(=O)[C@H](COCc4ccccc4)NC(=O)[C@H]3C2)cc1	-7	-3	0	0	/	/
COC(=O)c1cc(C(=O)Nc2cccc(OC)c2)cc([N+](=O)[O-])c1	4	13	1	0	/	/
NS(=O)(=O)c1ccc(NC(=S)NC2CCN(Cc3ccccc3)CC2)cc1	10	13	0	0	/	/
O=[N+]([O-])c1cc(CNCc2ccccc2)ccc1N1CCCCC1	-45	44	5.6*	0	1	6
Cc1c(/C=C2/C(=N)N3N=C(C4CCCCC4)SC3=NC2=O)c2ccccc2n1Cc1ccccc1F	-4	15	1	0	/	/
Cc1cc(C)cc(N2CC(C(=O)Nc3ccc(Br)cc3)CC2=O)c1 (configuration not stated)	-5	-4	2	0	/	/
COC(=O)C(NC(=O)c1ccccc1)c1ccccc1 (configuration not stated)	6	4	-1	0	/	/
O=C(Nc1cc(C(F)(F)F)ccc1N1CCOCC1)c1cc([N+](=O)[O-])ccc1Cl	81*	8	5.6*	0	0	-7
CCOC(=O)c1c(NC(=O)c2ccc([N+](=O)[O-])o2)sc2c1CCCC2	13	-6	-1	2	/	/
CCCCOc1ccc(C(=O)Nc2c3c(nn2-c2cccc(C)c2C)CSC3)cc1	9	2	1	0	/	/
CCOC(=O)C1(CC2CCCCO2)CCN(CCCSC)CC1 (configuration not stated)	-2	0	6.6*	0	0	-9
CN(C)c1ccc2nc3c(nc2c1)C(=O)c1ccccc1C3=O	-20	-8	-2	0	/	/
O=C(Nc1ccc2c(c1)OCCO2)c1cc(=O)c(OCc2ccccc2)c[nH]1	4	-1	8.1*	0	0	-1
Cc1ccc(S(=O)(=O)/N=C(\CN2CCCCC2)N2CCCCC2)cc1	2	5	5.4*	0	0	-6
CN(C)c1ccccc1-c1cnc2c(NCc3ccco3)nccn12	-3	-4	1	0	/	/
COc1cc(Nc2nc(NCCOc3ccccc3)c3ncn(-c4ccsc4)c3n2)cc(OC)c1OC	19	-3	-2	0	/	/
